Assay results published in the supplement of paper PMC6897291.
Counter-ions that a name gives are not always drawn.

Tested on: RIVA
Assay: growth inhibition by drug alone (1 - RLU/untreated control) (fraction); higher = stronger inhibition
Conditions: 10 nM; time (day): 6; 177Lu-lilotomab satetraxetan 0 ug/ml
Outline: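 A radiolabelled anti-CD37 antibody conjugate (~600 MBq/mg) was applied for 18 h at 0.5 µg/ml to RIVA and 1 µg/ml to U-2932 cells, with untreated cells run alongside. All cells were washed and seeded at 3,000 cells/well onto library-printed plates at 10/100 nM (RIVA) or 10/1,000 nM (U-2932). Growth inhibition was based on RealTime-Glo luminescence compared with untreated no-drug wells. Daily reads began on day 3 after 1 h at 37°C, with each value being 1 − RLU/mean of the 48 such wells on that plate.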

Row | SMILES | growth inhibition by drug alone
1 | Nc1cc(C(F)(F)F)c(-c2cc(N3CCOCC3)nc(N3CCOCC3)n2)cn1 | -0.377
2 | CC(C)(C)c1ccc(S(=O)(=O)/C=C/C#N)cc1 | -0.202
3 | C[C@]1(c2nc3c(C(N)=O)cccc3[nH]2)CCCN1 [ABT-888 (Veliparib)] | -0.314
4 | Cc1ccc(NC(=O)c2ccc(CN3CC[C@H](N(C)C)C3)c(C(F)(F)F)c2)cc1Nc1nccc(-c2cncnc2)n1 [Bafetinib (INNO-406)] | 0.188
5 | C[C@]12CC[C@@H]3c4ccc(O)cc4CC[C@H]3[C@@H]1CCC2=O [Estrone] | -0.295
6 | O=C(c1ccc(OCCN2CCCCC2)cc1)c1c(-c2ccc(O)cc2)sc2cc(O)ccc12 [Evista (Raloxifene Hydrochloride)] | -0.472
7 | CCN(CC)CCNC(=O)c1c(C)[nH]c(/C=C2\C(=O)Nc3ccc(F)cc32)c1C [Sunitinib Malate (Sutent)] | -0.511
8 | CCOc1ccc(Nc2nc(-c3c(C)nc4ccccn34)cs2)cc1 | -0.237
9 | C=CC(=O)N1CCC[C@@H](n2nc(-c3ccc(Oc4ccccc4)cc3)c3c(N)ncnc32)C1 | 0.642
10 | CS(=O)(=O)c1cccc(CNc2nc(Nc3ccc4c(c3)CCC(=O)N4)ncc2C(F)(F)F)c1 | -0.0957
11 | CC(NC(=O)c1ccccc1/N=C/c1c(O)ccc2ccccc12)c1ccccc1 (stereo not drawn) [Sirtinol] | -0.367
12 | CN(Cc1cnc2nc(N)nc(N)c2n1)c1ccc(C(=O)N[C@@H](CCC(=O)O)C(=O)O)cc1 [Abitrexate (Methotrexate)] | -0.39
13 | OCCn1cc(-c2cnc3nnn(Cc4ccc5ncccc5c4)c3n2)cn1 | -0.165
14 | COc1cc(Nc2ncc(F)c(Nc3ccc4c(n3)NC(=O)C(C)(C)O4)n2)cc(OC)c1OC [R406(free base)] | -0.0464
15 | COc1cccc2c1C(=O)c1c(O)c3c(c(O)c1C2=O)C[C@@](O)(C(=O)CO)C[C@@H]3O[C@H]1C[C@H](N)[C@H](O)[C@H](C)O1 [Doxorubicin (Adriamycin)] | 0.391
16 | CN(NC(=O)CC(=O)NN(C)C(=S)c1ccccc1)C(=S)c1ccccc1 [Elesclomol] | 0.964
17 | CN(C)CCOc1ccc(/C(=C(/CCCl)c2ccccc2)c2ccccc2)cc1 [Toremifene Citrate (Fareston, Acapodene)] | -0.0195
18 | CN1CCN(CCOc2cc(OC3CCOCC3)c3c(Nc4c(Cl)ccc5c4OCO5)ncnc3c2)CC1 [Saracatinib (AZD0530)] | -0.893
19 | CC(C)C[C@H](NC(=O)[C@H](Cc1ccccc1)NC(=O)c1cnccn1)B(O)O [Bortezomib (Velcade)] | 0.96
20 | Cn1cncc1[C@@](N)(c1ccc(Cl)cc1)c1ccc2c(c1)c(-c1cccc(Cl)c1)cc(=O)n2C [Tipifarnib (Zarnestra)] | -0.678
21 | COC(=O)c1ccc2c(C(=Nc3ccc(N(C)C(=O)CN4CCN(C)CC4)cc3)c3ccccc3)c(O)[nH]c2c1 [BIBF1120 (Vargatef)] | -0.27
22 | CC[C@@H]1/C=C(\C)C[C@H](C)C[C@H](OC)[C@H]2O[C@@](O)(C(=O)C(=O)N3CCCC[C@H]3C(=O)O[C@H](/C(C)=C/[C@@H]3CC[C@H](Cl)[C@H](OC)C3)[C@H](C)[C@@H](O)CC1=O)[C@H](C)C[C@@H]2OC [Pimecrolimus] | 0.279
23 | CN(C)CCOc1ccc(-c2nc(-c3ccncc3)c(-c3ccc4c(c3)CC/C4=N\O)[nH]2)cc1 | -0.14
24 | COc1ccc(CCN2CCN(CCCc3ccccc3)CC2)cc1OC | -0.55
25 | CNC(=O)c1cc(Oc2ccc(NC(=O)Nc3cc(C(C)(C)C)nn3-c3ccc4ncccc4c3)c(F)c2)ccn1 [DCC-2036 (Rebastinib)] | -0.395
26 | CCC(C)(C)C(=O)O[C@H]1C[C@@H](C)C=C2C=C[C@H](C)[C@H](CC[C@@H]3C[C@@H](O)CC(=O)O3)[C@H]21 [Simvastatin (Zocor)] | -0.276
27 | CCc1ccc(CCOc2ccc(CC3SC(=O)NC3=O)cc2)nc1 (stereo not drawn) [Pioglitazone (Actos)] | -0.191
28 | O=C(O)C(Cc1c[nH]c2ccccc12)N1C(=O)c2ccccc2C1=O (stereo not drawn) | -0.485
